Assay outcomes deposited in PubChem BioAssay by The Scripps Research Institute Molecular Screening Center.
Hits are enriched below; roughly 0.86% of the tested compounds scored in any of these assays.
TLR9-MyD88 block: inhibitors of TLR9-MyD88 association in cells, primary screen, cell-based, CHO, BLA complementation, fluorescence; Toll-like receptor 9 (Homo sapiens) + Myeloid differentiation primary response protein …; CCF4 FRET ratio; inhibition, % at 4.98 µM; actives 0.21% (n = 340,000); AID 504734, 2011;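 active = inhibition above the mean over all tested compounds plus 3 SD, cut at about 21% in these data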;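 also: 0% = DMSO only wells and 100% = clavulanate BLA inhibitor control wells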
IDE cell activ: human IDE activators in live cells, primary screen, fluorescence polarization, HEK cells, FAbeta-B substrate. actives 0.073% (n = 340,000). activation, % at 5.96 µM. FAbeta-B cleavage; 0% vehicle, 100% cell-free pure enzyme wells. Insulin-degrading enzyme (Homo sapiens), P14735;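 active = activation above the mean of all tested compounds plus 3 SD, set per screening campaign, cut at about 17% in these data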
NOD2-RIPK2 inh: NOD2-RIPK2 binding disruptors in cells, primary screen, fluorescence, CHO cells, BLA complementation; Receptor-interacting serine/threonine-protein kinase 2 (Homo sapiens), O43353; CCF4 ratio; inhibition, % at 4.98 µM; actives 0.38% (n = 360,000); in the data active = inhibition above about 21%;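 also: 0% = vehicle only and 100% = reference blocker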
IDE cell inh: human IDE inhibitors in live cells, primary screen, fluorescence polarization, HEK cells, FAbetaB substrate | Insulin-degrading enzyme (Homo sapiens), P14735 | FAbetaB cleavage | AID 434962, 2010 | inhibition, % at 5.59 µM | actives 0.41% (n = 320,000);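 active = percent inhibition above the average of all tested compounds plus 3 SD, set per screening campaign, cut at about 16% in these data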;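 also: IDE supplied by intact live HEK cells; FP after avidin binding of uncleaved biotin substrate so inhibition keeps polarization high; 0% = DMSO wells and 100% = 60 µM reference IDE inhibitor Ii1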
TLR4-MyD88 BLA: inhibitors of TLR4-MyD88 association in cells, primary screen, cell-based, HeLa CL3-4, BLA complementation, FRET ratio; Toll-like receptor 4 (Homo sapiens) + Myeloid differentiation primary response protein …; HeLa CL3-4 TLR4/MyD88 BLA complementation; AID 861, 2007; actives 0.18% (n = 200,000); inhibition, % at 8.4 µM; in the data active = inhibition above about 25%;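 also: 0% = vehicle and 100% = reference inhibitor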
TLR9-MyD88 cf: TLR9-MyD88 association inhibitors, retest, confirmation, cell-based, CHO, BLA complementation, fluorescence, triplicate; shares compounds with TLR9-MyD88 block; CCF4 FRET ratio; inhibition, % at 4.98 µM; actives 51% (n = 680); AID 540250, 2011;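 active = mean inhibition across three repeats above about 21% taken from the earlier screen, limit read from the data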;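 also: blue over green emission ratio reports constitutive TLR9 MyD88 association via BLA complementation; 0% = DMSO vehicle wells and 100% = clavulanate BLA inhibitor wells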
BLA counter-1: beta-lactamase reporter inhibitors in CHO cells, artefact control for TLR9-MyD88 binding inhibitor project, cell-based, fluorescence; inhibition, % at 4.98 µM; CHO-BLA cells, CCF4 FRET ratio, BLA reporter; shares compounds with TLR9-MyD88 block; AID 540251, 2011; actives 7% (n = 680);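 active = mean inhibition above a 50% cutoff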;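 also: counterscreen of TLR9-MyD88 hits on CMV-driven BLA in CHO-K1 cells; 0% = DMSO alone and 100% = clavulanate blocking BLA; higher means less blue over green ratio so more BLA blockade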
TLR9 CHO tox: CHO cell viability loss – luminescence, single concentration, cytotoxicity control for TLR9-MyD88 binding inhibitor project | shares compounds with TLR9-MyD88 block | TLR9-MyD88 CHO cells cytotoxicity | inhibition, % at 4.98 µM | actives 39% (n = 680) | AID 588336, 2011; in the data active = inhibition above about 11%
NOD2 RIPK2 conf: NOD2-RIPK2 binding disruptors, retest, confirmation, fluorescence, CHO cells, BLA complementation, triplicate; CCF4 FRET; actives 70% (n = 1,200); inhibition, % at 4.98 µM; shares compounds with NOD2-RIPK2 inh;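 active = mean inhibition across replicates above a set limit taken from the earlier primary screen, cut at about 21% in these data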;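 also: 0% = DMSO-only wells and the high end = clavulanate BLA-blocked wells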
BLA counter-2: NOD2-RIPK2 counterscreen BLA reporter activity | shares compounds with NOD2-RIPK2 inh | inhibition, % at 4.98 µM | CHO BLA reporter, CCF4 FRET ratio | actives 57% (n = 1,200);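 active = mean inhibition above the low-control mean inhibition plus three low-control SD, cut at about 11% in these data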;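 also: 0% = DMSO only wells and 100% = clavulanate high control wells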
Active calls of the source: *; . = not tested or not shown.

SMILES | TLR9-MyD88 block | IDE cell activ | NOD2-RIPK2 inh | IDE cell inh | TLR4-MyD88 BLA | TLR9-MyD88 cf | BLA counter-1 | TLR9 CHO tox | NOD2 RIPK2 conf | BLA counter-2
Cc1ccc(CS(=O)(=O)c2ncc(Cl)c(C(=O)Nc3ccc(OC(F)F)cc3)n2)cc1 | 36* | 2 | 94* | -2 | . | 24* | 15 | 95* | 80* | 21*
CCOC(=O)CN1CC23C=CC(O2)C(C(=O)NCc2ccc(F)cc2)C3C1=O (stereo not drawn) | 3 | 2 | 6 | 3 | 9 | . | . | . | . | .
CCC(C)Sc1ccc(-c2nc3cnccn3c2NC2CCCCC2)cc1 (stereo not drawn) | 35* | 5 | 27* | 6 | . | 46* | 48 | 3 | 65* | 72*
COc1ccc(CNS(=O)(=O)NCc2ccc(OC)c(OC)c2)cc1 | -9 | 3 | -8 | -4 | -10 | . | . | . | . | .
CCOc1ccc2cc(/C=C/C(=O)c3ccco3)c(Cl)nc2c1 | 29* | 5 | 27* | 1 | 36* | 8 | 4 | 3 | 5 | 10
COc1cc(NS(=O)(=O)c2ccc(C)cc2)c2ncccc2c1 | 22* | 0 | 51* | 6 | 22 | 18 | 10 | 102* | 45* | 11*
COc1ccc(N2CCOCC2)c(NC(=O)c2ccco2)c1 | -7 | 3 | -1 | -4 | . | . | . | . | . | .
CCOC(=O)c1c(NC(C)=O)sc2c1CCC(C=O)=C2Sc1ccccc1 | 22* | -1 | 35* | 0 | 20 | 18 | 3 | 37* | 67* | 20*
Nc1cccc2c1C(=O)N(CCOc1ccccc1F)C2=O | 27* | -5 | 33* | 3 | . | 17 | 22 | -4 | 38* | 49*
CCCCNc1ccc2c3c(cccc13)C(=O)N(CCCC)C2=O | 67* | 45* | 63* | . | . | 50* | 49 | 11* | 77* | 79*
O=C1CC(Sc2nnnn2-c2ccccc2)C(=O)N1c1cccc(Cl)c1 (stereo not drawn) | 22* | -11 | 57* | 1 | 5 | 11 | 3 | 98* | 58* | 12*
COCCOc1ccc(C(F)(F)F)cc1NC(=O)CN1C(=O)NC(C)(c2ccc3c(c2)OCO3)C1=O (stereo not drawn) | -6 | -2 | 0 | 4 | . | . | . | . | . | .
COc1cc(C2CC(c3c(C)cc(C)[nH]c3=O)=NN2c2ccccc2F)cc(OC)c1OC (stereo not drawn) | 23* | -5 | 41* | 5 | . | 17 | 18 | 4 | 35* | 47*
CCN(CC)c1ccc2c(Cl)c(Br)c(=O)oc2c1 | 92* | -2 | 95* | 7 | 91* | 89* | 91* | 52* | 100* | 96*
CN(C)/C=C/C(=O)c1ccccc1OCc1cnc(Cl)s1 | 5 | -3 | 1 | -1 | 12 | . | . | . | . | .
CCN(CC(=O)NC(=O)NCc1ccccc1)Cc1ccccc1 | -6 | 1 | -7 | 0 | . | . | . | . | . | .
O=C(NCc1cc(C(F)(F)F)ccc1Cl)c1cccc2c1C(=O)c1ccc(N3CCC(N4CCCCC4)CC3)cc1S2(=O)=O | 47* | . | 61* | . | . | 43* | 52* | 24* | 69* | 68*
COC(=O)c1cn(NC(=O)c2cccc(N(C)C)c2)c(=O)c2ccccc12 | -6 | 4 | 1 | -3 | -13 | . | . | . | . | .
CC(=O)NC1=NN(C(C)=O)C(C)(c2ccc(Br)cc2)S1 (stereo not drawn) | 0 | 4 | 1 | 2 | -15 | . | . | . | . | .
O=C1N/C(=C/c2cccn2-c2ccc(F)cc2)C(=O)N1Cc1ccccc1 | 61* | 8 | 75* | -7 | 10 | 51* | 52* | 10 | 85* | 89*
Cc1nc2ccc(NS(=O)(=O)c3ccc(F)c(C)c3)cc2[nH]1 | -7 | -3 | -8 | 0 | . | . | . | . | . | .
Cc1c(NC(=O)CSc2nnc(-c3ccncc3)o2)c(=O)n(-c2ccccc2)n1C | -3 | 2 | 3 | -1 | 5 | . | . | . | . | .
COc1ccc(-n2ncc3c2CC(C)(C)CC3NC(=O)C2=CC(=O)CC(C)(C)O2)cc1 (stereo not drawn) | 1 | 4 | -4 | 2 | . | . | . | . | . | .
CCCCCCOc1ccc(/C=c2\s/c(=C(/C#N)C(=O)NCc3ccco3)n(-c3ccccc3)c2=O)cc1 | -4 | -3 | -1 | -1 | 3 | . | . | . | . | .
Cn1c(=O)[nH]c(=O)c2c1nc([N+](=O)[O-])n2Cc1ccccc1 | 22* | -5 | 59* | 8 | . | 26* | 10 | 99* | 31* | 7
SMILES | TLR9-MyD88 block | IDE cell activ | NOD2-RIPK2 inh | IDE cell inh | TLR4-MyD88 BLA | TLR9-MyD88 cf | BLA counter-1 | TLR9 CHO tox | NOD2 RIPK2 conf | BLA counter-2
Nc1ccc2nc(-c3ccccc3)cnc2c1 | 39* | -3 | 44* | -1 | . | 30* | 34 | -2 | 57* | 63*
COC(=O)c1cc(C#N)c(OC)nc1C | 4 | -1 | 7 | 3 | 13 | . | . | . | . | .
O=c1oc2c(O)cccc2cc1-c1nc2ccccc2[nH]1 | 54* | 61* | 58* | . | . | 45* | 54* | 9 | 73* | 79*
CC(C)c1ccc(/C=C/C(=O)NC(=S)NN2CCOCC2)cc1 | -2 | -29 | -5 | . | . | . | . | . | . | .
COc1ccc(-c2cc3ccc(O)cc3oc2=O)cc1OC | 40* | 5 | 52* | 10 | . | 28* | 36 | 2 | 56* | 60*
CCC1=Nc2cc(C(=O)NCCN3CCOCC3)ccc2Sc2ccccc21 | 7 | 5 | 1 | 3 | . | . | . | . | . | .
CC(C)[C@@H]1C=C(C(=O)O)O[C@H](OCCCCO)C1 | -1 | -4 | 8 | 0 | . | . | . | . | . | .
O=C(O)c1nccnc1C(=O)Nc1ccc(Cl)cc1Cl | -3 | 4 | -12 | -1 | . | . | . | . | . | .
COC(=O)c1cn[nH]c1NC(=S)Nc1ccccc1C | 0 | 1 | 0 | 4 | -6 | . | . | . | . | .
COc1ccc(OC)c(/C=C/C(=O)N2C(=O)c3cccc(N)c3C2=O)c1 | 22* | 4 | 21* | 7 | 17 | 16 | 16 | 19* | 39* | 38*
